{"source": "PubChem BioAssay (NCATS)", "key": {"[1]": {"biological_target": "Lysosomal acid glucosylceramidase (Homo sapiens) (UniProt P04062)", "sequence (P04062 whole entry, looked up)": "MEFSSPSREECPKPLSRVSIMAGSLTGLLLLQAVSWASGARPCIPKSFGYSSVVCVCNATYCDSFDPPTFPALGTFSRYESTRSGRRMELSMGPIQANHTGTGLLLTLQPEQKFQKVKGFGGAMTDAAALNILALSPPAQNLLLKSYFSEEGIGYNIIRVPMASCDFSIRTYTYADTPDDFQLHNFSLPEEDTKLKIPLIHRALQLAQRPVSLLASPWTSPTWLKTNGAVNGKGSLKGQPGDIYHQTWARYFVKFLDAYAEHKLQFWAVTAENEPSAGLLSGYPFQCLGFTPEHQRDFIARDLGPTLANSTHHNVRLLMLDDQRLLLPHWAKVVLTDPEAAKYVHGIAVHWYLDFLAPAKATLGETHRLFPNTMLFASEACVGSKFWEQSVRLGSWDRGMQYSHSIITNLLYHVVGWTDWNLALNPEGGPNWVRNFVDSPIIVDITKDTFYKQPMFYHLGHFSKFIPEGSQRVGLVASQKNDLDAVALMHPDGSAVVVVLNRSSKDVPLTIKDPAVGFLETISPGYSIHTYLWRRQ", "assay": "Glucocerebrosidase-p2 (AID 348; in the data active = potency below about 10 µM; also: potency is read from the fitted curve at half-maximal effect)", "conditions": "purified GBA, blue fluorogenic substrate, 40 min", "procedure,_shortened": "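Compounds titrated from 0.6 nM upwards against 0.2 nM enzyme in pH 5.9 citric acid/KH2PO4, taurocholate, tween-20; blue fluorogenic substrate 80 uM, 40 min room temperature, stopped and read Ex 365/Em 440 for AC50.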"}, "[2]": {"assay": "AP1 Signaling Pathway (AID 357); also: % is scaled to controls: 0 for no effect and ±100 for the full control effect", "conditions": "ME-180 AP-1-bla reporter, EGF-induced, beta-lactamase ratio, 5 h; at 7.69 µM (top of the series) unless noted", "procedure,_shortened": "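First, ME-180 AP-1-bla cells were cultured overnight at 37 °C in low-serum Opti-MEM. Next, titrated compounds with EC50 EGF were incubated 5 hours. Finally, CCF4 was added for 2.5 hours and the 460/530 nm ratio recorded.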"}, "[3]": {"assay": "Stat Signaling Pathway (AID 446);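 also: ME-180 cervical cancer cells given 40 pM IL-6 alongside compound; SIE-controlled beta-lactamase reporter measured as 460/530 nm FRET emission ratio; % is scaled to controls: 0 for no effect and ±100 for the full control effect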", "conditions": "ME-180 SIE beta-lactamase reporter, IL-6 stimulated, 5 h; at 7.69 µM (top of the series) unless noted", "procedure,_shortened": "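ME-180 cells carrying a SIE-driven beta-lactamase reporter are stimulated with 40 pM IL-6 for 5 h at 37C in the presence of compound. The 460/530 nm FRET substrate ratio is read after 2.5 h at RT. Data are normalised to 300 pM IL-6 and to 125 nM JAK inhibitor controls.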"}, "[4]": {"biological_target": "Glucocorticoid receptor (Homo sapiens) (UniProt P04150)", "sequence (P04150 whole entry, looked up, the tested form may be a part)": "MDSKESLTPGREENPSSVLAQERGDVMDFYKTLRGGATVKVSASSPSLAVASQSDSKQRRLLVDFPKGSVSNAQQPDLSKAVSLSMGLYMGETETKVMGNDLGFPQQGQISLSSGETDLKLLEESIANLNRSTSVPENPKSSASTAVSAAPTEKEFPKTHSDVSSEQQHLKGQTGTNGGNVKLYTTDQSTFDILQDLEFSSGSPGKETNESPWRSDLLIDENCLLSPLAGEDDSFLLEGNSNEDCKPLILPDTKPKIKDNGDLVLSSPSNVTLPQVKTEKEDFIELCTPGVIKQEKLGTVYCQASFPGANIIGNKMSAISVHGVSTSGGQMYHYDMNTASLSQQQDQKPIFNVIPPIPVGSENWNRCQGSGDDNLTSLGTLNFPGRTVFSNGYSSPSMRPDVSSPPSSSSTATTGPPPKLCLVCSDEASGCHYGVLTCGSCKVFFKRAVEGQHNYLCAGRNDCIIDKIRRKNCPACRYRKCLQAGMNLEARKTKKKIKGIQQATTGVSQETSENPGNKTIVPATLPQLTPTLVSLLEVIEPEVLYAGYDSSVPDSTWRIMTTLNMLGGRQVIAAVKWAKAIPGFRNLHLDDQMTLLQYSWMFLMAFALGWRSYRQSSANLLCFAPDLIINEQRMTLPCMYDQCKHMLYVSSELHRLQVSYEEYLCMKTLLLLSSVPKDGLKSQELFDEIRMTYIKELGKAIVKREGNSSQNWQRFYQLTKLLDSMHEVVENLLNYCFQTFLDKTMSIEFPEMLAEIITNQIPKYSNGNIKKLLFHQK", "assay": "GR-EFC Redistribution (AID 451; calls by dose curve; also: potency is read from the fitted curve at half-maximal effect)", "conditions": "CHO-K1 GR-EFC translocation, beta-gal luminescence, 2 h", "procedure,_shortened": "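Translocation of GR-ED fusion to nuclear EA restores b-gal, read by luminescence after 1 h room-temperature detection. Engineered CHO-K1 biosensor cells, 1,000/well, exposed 2 h at 37 C to titrations up to 46 uM final.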"}, "[5]": {"biological_target": "Mitogen-activated protein kinase 10 (Mus musculus) (UniProt Q61831)", "assay": "JNK3 AlphaScreen Assay (AID 530);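 also: signal reports phosphorylation of biotinylated GST-cJun 1-79 at Ser73 with 10 µM ATP; % is scaled to controls: 0 for no effect and ±100 for the full control effect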", "conditions": "JNK3 lysate, c-Jun phosphorylation; series mostly up to 11.4 µM", "procedure,_shortened": "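Compound titrations were preincubated 15 minutes at room temperature with substrate, antibody and pre-activated JNK3-containing HepG2 lysate. Reactions were started with 10 uM ATP and stopped with EDTA-containing bead buffer for AlphaScreen detection.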"}, "[6]": {"biological_target": "3',5'-cyclic-AMP phosphodiesterase 4B (Homo sapiens) (UniProt Q07343)", "sequence (Q07343 whole entry, looked up)": "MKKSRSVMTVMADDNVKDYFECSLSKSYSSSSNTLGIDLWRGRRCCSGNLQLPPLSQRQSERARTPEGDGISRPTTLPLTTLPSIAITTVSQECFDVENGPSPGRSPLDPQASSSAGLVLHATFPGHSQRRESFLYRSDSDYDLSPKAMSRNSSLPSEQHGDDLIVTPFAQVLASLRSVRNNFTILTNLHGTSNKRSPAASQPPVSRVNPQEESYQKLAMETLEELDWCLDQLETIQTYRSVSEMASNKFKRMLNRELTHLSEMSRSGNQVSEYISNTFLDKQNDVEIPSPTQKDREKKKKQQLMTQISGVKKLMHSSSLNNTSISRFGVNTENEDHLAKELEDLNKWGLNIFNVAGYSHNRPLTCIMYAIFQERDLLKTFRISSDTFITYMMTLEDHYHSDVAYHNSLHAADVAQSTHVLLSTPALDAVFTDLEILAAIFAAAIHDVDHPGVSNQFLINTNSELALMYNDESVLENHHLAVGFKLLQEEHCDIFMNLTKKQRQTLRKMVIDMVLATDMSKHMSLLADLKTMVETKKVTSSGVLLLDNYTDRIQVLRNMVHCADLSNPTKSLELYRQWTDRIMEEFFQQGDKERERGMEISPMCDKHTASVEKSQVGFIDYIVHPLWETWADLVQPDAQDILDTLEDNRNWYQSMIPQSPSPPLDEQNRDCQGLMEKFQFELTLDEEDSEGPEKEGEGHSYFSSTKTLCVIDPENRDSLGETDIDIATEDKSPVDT", "assay": "qHTS Assay for Inhibitors of PDE-IV (AID 607; active = well fitted activation curve with a large enough effect in the main read-out, with a control signal flat, not every such curve was filed as active; also: % of control where 0% means no effect)", "conditions": "HEK293 ACTOne CNG channel cells, membrane potential fluorescence; series mostly up to 22.9 µM", "procedure,_shortened": "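HEK293 ACTOne cells with CNG channel (1000/well), endogenous PDE4; membrane potential dye, compounds up to 22.9 uM final. Fluorescence Ex 535/Em 590; RO 20-1724 (100 uM final) as reference.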"}, "[7]": {"biological_target": "Cytochrome P450 2D6 (Homo sapiens) (UniProt P10635)", "sequence (P10635 whole entry, looked up)": "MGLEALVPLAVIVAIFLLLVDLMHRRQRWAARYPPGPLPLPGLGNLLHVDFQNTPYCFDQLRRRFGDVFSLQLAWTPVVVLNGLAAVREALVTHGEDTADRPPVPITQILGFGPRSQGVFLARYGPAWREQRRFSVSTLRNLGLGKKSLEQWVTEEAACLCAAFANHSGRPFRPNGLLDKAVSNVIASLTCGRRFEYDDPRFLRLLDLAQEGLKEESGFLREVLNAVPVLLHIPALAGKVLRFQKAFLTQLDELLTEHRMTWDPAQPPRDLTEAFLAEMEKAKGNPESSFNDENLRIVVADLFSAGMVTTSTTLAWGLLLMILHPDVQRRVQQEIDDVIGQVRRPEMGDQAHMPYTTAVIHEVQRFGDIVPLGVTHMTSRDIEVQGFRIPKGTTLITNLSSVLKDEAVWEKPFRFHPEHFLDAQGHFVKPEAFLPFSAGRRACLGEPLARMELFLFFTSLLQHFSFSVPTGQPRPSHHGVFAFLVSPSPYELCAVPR", "assay": "qHTS Assay for Inhibitors and Substrates of Cytochrome P450 2D6 (AID 891; active = well fitted inhibition curve with a large enough effect; also: potency is read from the fitted curve at half-maximal effect; nearly all actives have a fitted effect of over 60% in size)", "conditions": "recombinant CYP2D6, luciferin-ME EGE luminescence; series mostly up to 11.4 µM", "procedure,_shortened": "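Human CYP2D6 (5 nM) with 30 uM Luciferin-ME EGE (at Km) in 100 mM KPO4, compound preincubated 10 min, then NADPH regeneration system for 60 min at room temperature. Luciferin read by luminescence; normalized to 1.43 uM quinidine.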"}, "[8]": {"biological_target": "Glucocorticoid receptor (Homo sapiens) (UniProt P04150)", "assay": "GR-GFP Redistribution (AID 450;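 active = compounds whose dose series gives a full or clear partial fitted curve of increased nuclear translocation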; also: potency is read from the fitted curve at half-maximal effect)", "conditions": "U2OS GR-GFP nuclear translocation, laser cytometry, 2 h"}}, "note": "Unmarked numbers belong to inactive results. Inconclusive results are not listed. Active and inactive are the calls of the source. Unless noted, calls follow the shape of the dose curve; as a rule, active = well fitted curve in either direction with a large enough effect (not every such curve was filed as active); inconclusive = small, poorly fitted or top-dose-only effect, or another doubt; inactive = flat fitted curve, though single readings scatter.", "data": [{"smiles": "O[C@@H](c1cc(-c2ccc(Cl)cc2)nc2ccccc12)[C@@H]1CCCCN1", "values": [{"measurement": "Potency", "setting": "[1]", "result": "> 11.4", "unit": "µM"}, {"measurement": "activity change, negative = inhibition", "setting": "[2]", "result": -7.25, "unit": "%"}, {"measurement": "activity, negative = inhibition", "setting": "[3]", "result": -6.67, "unit": "%"}, {"measurement": "Potency", "setting": "[4]", "result": "> 9.22", "unit": "µM"}, {"measurement": "Potency", "setting": "[5]", "result": "inactive"}, {"measurement": "Potency", "setting": "[6]", "result": "inactive"}, {"measurement": "Potency", "setting": "[7]", "result": "0.631 µM (active)"}]}, {"smiles": "COc1cccc2c1C(=N)c1c(O)c3c(c(O)c1C2=O)C[C@](O)(C(C)=O)C[C@@H]3O[C@H]1C[C@H](N)[C@@H](O)[C@H](C)O1", "values": [{"measurement": "Potency", "setting": "[1]", "result": "> 11.4", "unit": "µM"}, {"measurement": "activity change, negative = inhibition", "setting": "[2]", "result": -2.66, "unit": "%"}, {"measurement": "Potency", "setting": "[8]", "result": "> 46", "unit": "µM"}, {"measurement": "Potency", "setting": "[4]", "result": "> 9.22", "unit": "µM"}, {"measurement": "Potency", "setting": "[6]", "result": "inactive"}]}]}
